Measured values from PubChem BioAssay AID602350 (Broad Institute, 2012).
Results with a measured potency or affinity are listed apart.

target: Protein disulfide-isomerase (Homo sapiens) (UniProt P07237); assay: PDI inhibitors, insulin aggregation turbidity, dose response, biochemical, absorbance, cherry-picked samples (AID 602350); conditions: recombinant PDI insulin aggregation, absorbance 650 nm, 90 min; series mostly up to 19.5 µM; activity change, negative = inhibition: at the top concentration;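 further: 0% = neutral controls and -100% = rutin hydrate positive control wells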
Sequence (P07237 whole entry, looked up): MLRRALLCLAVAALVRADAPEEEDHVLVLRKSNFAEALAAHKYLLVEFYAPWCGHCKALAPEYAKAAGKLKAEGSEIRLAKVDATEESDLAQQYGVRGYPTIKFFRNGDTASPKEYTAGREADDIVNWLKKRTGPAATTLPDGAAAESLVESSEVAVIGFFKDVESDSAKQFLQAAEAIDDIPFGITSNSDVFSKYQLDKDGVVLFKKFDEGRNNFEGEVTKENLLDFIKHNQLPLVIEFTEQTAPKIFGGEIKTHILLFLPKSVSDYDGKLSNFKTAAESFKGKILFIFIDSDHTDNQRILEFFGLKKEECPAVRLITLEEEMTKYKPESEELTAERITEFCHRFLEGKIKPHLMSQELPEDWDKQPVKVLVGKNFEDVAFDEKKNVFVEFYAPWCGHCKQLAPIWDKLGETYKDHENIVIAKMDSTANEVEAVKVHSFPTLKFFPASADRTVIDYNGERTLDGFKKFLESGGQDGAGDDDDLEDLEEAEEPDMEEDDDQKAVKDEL

Activity change, negative = inhibition, inactive:
O=C(Cc1ccccc1)Nc1cccc(C(=O)N/N=C/c2ccco2)c1 3.54%, CCOc1ccc(NC(=O)CN(C)C(=O)c2cc(C)nc3ccccc23)cc1OCC 3.17%, CCOC(=O)C1(CCOc2ccccc2)CCN(Cc2ccc(OC)cc2)CC1 0.844%, CCCN(CCC)S(=O)(=O)c1ccc(C(=O)Nc2nnc(COC)o2)cc1 5.64%, CCCCNC(=O)Nc1ccon1 4.27%, Cc1ccc(C)c(NS(=O)(=O)c2c(C)nn(C)c2C)c1 22.5%, Cc1[nH][nH]c(=O)c1C(c1c(C)[nH][nH]c1=O)c1cn(Cc2ccccc2Cl)c2ccccc12 7.21%, O=C(Nc1cccc(S(=O)(=O)Nc2ccc(SC(F)F)cc2)c1)C1CCC1 -18.6%, O=C1CCC(=O)N1c1nc2nc(-c3ccccc3)cc(-c3ccccc3)n2n1 -3.29%, COc1cc(C(C)=O)ccc1OCC(=O)NCCCn1nc(C)cc1C 0.514%, FC(F)(F)c1cccc(NC(=S)NCc2ccccn2)c1 1.52%, O=C1CCC(=O)N1CCc1c[nH]c2ccccc12 -9.9%, CCOC(=O)c1c(CN(C)C)n(-c2ccc(C)cc2)c2cc(Br)c(O)cc12 -19%, CCOC(=O)CN(c1ccccc1)S(=O)(=O)c1ccc(F)cc1 -16%, Cc1ccc2c(=O)n3c(nc2c1)C(Cc1ccc(O)cc1)NC(=O)c1cccnc1-3 (centres undefined) -11.4%, COc1ccc(C[C@@H]2CN3C(=NC[C@@H]3Cc3ccc(O)cc3)N2C[C@H](C)NC(=O)CCC2CCCCC2)cc1 -19.6%, CCOC(=O)c1c(CN2CCN(C)CC2)n(C)c2cc(Br)c(OC)cc12 -0.959%, Cn1c(=O)n(CCCOc2ccc(Br)cc2)c2ccccc21 -0.664%, CCOC(=O)C1(Cc2ccc(O)cc2)NC(c2ccccc2F)C2C(=O)N(C)C(=O)C21 (centres undefined) -45.6%, Cc1noc(C)c1-c1ccc(C(=O)NCc2ccc(Cl)cc2)c2occc12 -1.09%, O=C1N[C@@H](Cc2c[nH]c3ccccc23)COC(=O)[C@H](Cc2ccc(F)cc2)C/C=C\C[C@H]1CC(=O)N(CCO)Cc1ccccc1 6.97%, CC(=O)Oc1ccccc1C(=O)C=Cc1cccc([N+](=O)[O-])c1 -11.6%, O=C(/C=C/c1ccc(N2CCCCC2)c([N+](=O)[O-])c1)c1ccc(O)cc1 -1.08%, O=C1C[C@H](c2ccc(O)cc2)Oc2cc(O[C@@H]3O[C@H](CO)[C@@H](O)[C@H](O)[C@H]3O)cc(O[C@@H]3O[C@H](CO)[C@@H](O)[C@H](O)[C@H]3O)c21 -11.2%, Oc1cccc(-c2nc3c4c(ncn3n2)-c2ccccc2CC42CCCC2)c1 -1.88%, NC(=O)c1nsc(C(=O)N(CC(=O)NCc2ccc(F)cc2)Cc2ccco2)c1N 0.167%, Cc1nnc(SCc2cc(=O)oc3cc(O)ccc23)n1Cc1ccccc1 -9.62%, Cc1cccc(C(=O)OCC(=O)N2CCCCCC2)c1O 2.35%, CN(C1=NC(=O)C(CC(=O)Nc2ccc(Br)cc2)S1)c1ccc(O)cc1 (centres undefined) -40.4%, CCOC(=O)C1(C)CCCN(C(=O)c2cccc(Cl)c2)C1 (centres undefined) 11.9%, O=C1NC[C@H](Cc2ccccc2)N(C[C@H]2CCCN2C[C@H](Cc2ccccc2)N2C[C@H](Cc3ccc(O)cc3)N(CC3CCCCCC3)C(=O)C2=O)C1=O -0.123%, CC(NC(=O)COC(=O)Cc1ccccc1[N+](=O)[O-])c1ccccc1 (centres undefined) 7.76%, C[C@H]1CN([C@@H](C)CO)C(=O)Cc2cc(NC(=O)Nc3ccccc3)ccc2O[C@@H]1CN(C)Cc1ccccc1 -20.7%, CC(C)Cn1c(N)c(C(=O)COC(=O)c2ccc(O)cc2)c(=O)n(C)c1=O -12%, CCCCNC(=O)N1CCN(C(=O)C2CCCO2)CC1 (centres undefined) -3.88%, C=CCn1c(C(CCCC)CC(O)COCC(C)C)n[nH]c1=S (centres undefined) 5.07%, C[C@H](CO)N1C[C@H](C)[C@@H](CN(C)Cc2ccccc2)Oc2ccc(NC(=O)Nc3ccccc3)cc2CC1=O -16.7%, C=CCNc1ncnc2c1ncn2[C@H]1CN(Cc2cccc3ccccc23)C[C@@H](CO)O1 -15.6%, COCC(=O)N(C)C1(c2nnnn2CCOC(=O)Nc2ccc(Cl)cc2)CCCCC1 21.7%
